The whole screen tested about 310,000 compounds, of which about 14,000 (4.5%) showed an effect of 50% or more. Effects have a minus sign here. This excerpt belongs to a sample that is enriched for strong results.
target: human ether-à-go-go-related gene (hERG) potassium channel (human, UniProt Q12809); experiment: primary screen, population patch clamp on CHO cells stably expressing hERG; higher = less effect of the substance
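Note: peak tail current of the secondary pulse compared with the same well before compound.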

human ether-à-go-go-related gene (hERG) potassium channel, sequence (Q12809 whole entry, looked up): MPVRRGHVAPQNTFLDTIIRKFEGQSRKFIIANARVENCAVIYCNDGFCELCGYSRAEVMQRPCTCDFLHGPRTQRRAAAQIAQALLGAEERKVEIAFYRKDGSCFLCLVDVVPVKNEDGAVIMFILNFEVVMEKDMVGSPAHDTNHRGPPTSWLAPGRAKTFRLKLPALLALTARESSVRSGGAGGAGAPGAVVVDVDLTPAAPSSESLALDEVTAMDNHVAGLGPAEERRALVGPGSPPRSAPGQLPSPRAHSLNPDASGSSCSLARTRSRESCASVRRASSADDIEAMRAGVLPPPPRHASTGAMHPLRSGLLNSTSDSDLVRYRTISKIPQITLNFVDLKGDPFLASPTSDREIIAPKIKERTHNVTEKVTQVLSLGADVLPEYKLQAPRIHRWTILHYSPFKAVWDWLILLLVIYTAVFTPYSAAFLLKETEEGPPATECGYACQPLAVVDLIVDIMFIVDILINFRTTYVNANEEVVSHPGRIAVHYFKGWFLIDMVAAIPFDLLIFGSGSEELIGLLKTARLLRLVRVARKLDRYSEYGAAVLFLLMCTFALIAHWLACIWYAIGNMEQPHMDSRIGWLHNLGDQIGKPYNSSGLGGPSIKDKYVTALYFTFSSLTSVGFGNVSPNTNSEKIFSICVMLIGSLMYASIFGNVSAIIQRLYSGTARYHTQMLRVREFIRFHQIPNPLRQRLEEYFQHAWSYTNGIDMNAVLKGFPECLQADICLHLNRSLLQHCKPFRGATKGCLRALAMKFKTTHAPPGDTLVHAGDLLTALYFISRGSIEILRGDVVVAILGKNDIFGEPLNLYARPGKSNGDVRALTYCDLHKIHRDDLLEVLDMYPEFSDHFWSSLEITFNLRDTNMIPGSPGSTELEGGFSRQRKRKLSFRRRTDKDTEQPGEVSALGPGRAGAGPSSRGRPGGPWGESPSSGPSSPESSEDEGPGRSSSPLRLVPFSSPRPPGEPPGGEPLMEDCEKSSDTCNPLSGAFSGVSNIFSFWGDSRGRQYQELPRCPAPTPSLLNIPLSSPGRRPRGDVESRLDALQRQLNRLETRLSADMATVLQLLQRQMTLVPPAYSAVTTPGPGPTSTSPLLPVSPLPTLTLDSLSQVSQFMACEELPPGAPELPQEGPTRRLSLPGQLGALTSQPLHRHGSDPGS

SMILES	hERG current change (%, negative = inhibition) at 10uM [%]
CS(=O)(=O)Nc1ccc(C(=O)Nc2ccccc2C(=O)NCc2ccco2)cc1	-69.2
Cc1ccc2oc(=O)c3cc(C(=O)N4CCN(C(=O)c5ccco5)CC4)sc3c2c1	-21.5
Cc1ccc(S(=O)(=O)Nn2c(C)ccc2C)cc1	15.3
COc1cccc(N/N=C/c2cccc(Br)c2O)c1	-11.1
COC(=O)c1ccccc1NC(=O)COc1ccc(S(=O)(=O)N2CCCC2)cc1C	8.37
Cc1cccc(C(=O)Oc2ccc(/C=N/NC(=O)c3ccncc3)cc2)c1	3.1
COc1ccc(Br)cc1CN1CCN(C(=O)c2cccc(F)c2)CC1.O=C(O)C(=O)O	-39.2
COc1cccc(C2C(C#N)=C(N)Oc3cc(C)n(Cc4ccccn4)c(=O)c32)c1OC (centres unmarked)	3.7
CC(=O)c1ccc(-n2nnnc2SCC(=O)Nc2cccc(NC(=O)c3ccco3)c2)cc1	6.89
C=CCNc1nnc(Cc2ccc(C(C)C)cc2)c(=O)[nH]1	-0.924
CCS(=O)(=O)N1N=C(c2ccc(NS(C)(=O)=O)cc2)CC1c1ccccc1 (centres unmarked)	-62.1
COc1ccccc1-n1cnc2sc(C)c(C)c2c1=O	5.71
O=[N+]([O-])c1ccc(NC(=S)N/C(=N/CS(=O)(=O)c2ccccc2)c2ccccc2)cc1	-25.1
CCN1CCc2nc(NC(=O)c3cc(F)c(F)cc3Cl)sc2C1	-34.2
CC1CCN(CCCNC(=O)c2ccc(CS(=O)(=O)Cc3ccc(Cl)cc3)o2)CC1	-44
CSc1ccc(CNC(C)C(O)c2ccccc2)cc1.Cl (centres unmarked)	-51.4
CC(=O)O[C@@H]1/C=C/[C@](C)(O)C[C@@H](C)C/C=C/[C@H]2[C@@H]3O[C@]3(C)[C@@H](C)[C@H]3[C@H](Cc4ccccc4)NC(=O)[C@@]312	16
COc1cc(NC(=O)CN2CCN(S(=O)(=O)/C=C/c3ccccc3)CC2)cc(OC)c1OC	-14.8
Cl.N=c1sccn1CC(=O)Nc1ccc(Cl)cc1[N+](=O)[O-]	-21
CCOc1cccc(C2C(C(=O)c3ccc(C)o3)=C(O)C(=O)N2c2nccs2)c1 (centres unmarked)	0.752
Oc1ccc2ccccc2c1-c1sc(Nc2ccccc2)n[n+]1-c1ccc(F)cc1.[Cl-]	-0.475
CC(=O)Nc1ccc(SC[C@H](Cc2ccccc2)N2CCN(CC(C)C)CCC2=O)cc1	-44.2
CCc1ccc2[nH]c(=O)c(C(c3nnnn3CC3CCCO3)N3CCCc4ccccc43)cc2c1 (centres unmarked)	19.8
CCOC(=O)C1(CCCc2ccccc2)CCN(C(=O)CCn2cnnn2)CC1	-56.6
CCOC(=O)N1CCN(CC(O)COc2c(C)cccc2C)CC1.Cl (centres unmarked)	-15.7

SMILES	hERG current change (%, negative = inhibition) at 10uM [%]
Cn1c(SCC(=O)Nc2ncc(C(F)(F)F)cc2Cl)nnc1-c1ccc(Cl)cc1	-30.8
Cc1ccccc1S(=O)(=O)Cc1ccc(C(=O)NC2CCCCC2)o1	-1.84
COc1nnc(-c2ccc(N3CCOCC3)c(NC(C)=O)c2)c2ccccc12	-1.4
COc1cccc(NC(=O)CSc2nnc(-c3ccoc3C)n2-c2ccccc2)c1	-85.7
C/C(=N\NC(=O)COc1ccc(C(C)(C)C)cc1)c1ccc(-n2ccnc2)cc1	-58.9
CC(=O)NCCOC(=O)c1nn(Cc2ccccc2)c(=O)c2ccccc12	-22.4
CCN1CCN(c2ccc(N3CCN(S(=O)(=O)c4cc([N+](=O)[O-])ccc4C)CC3)nn2)CC1	-54.4
COC(=O)C1=C(c2ccc(C(C)=O)cc2)C[C@@H]2CC[C@H]1N2C(=O)NCc1ccc(C(F)(F)F)cc1	30
CCOC(=O)C1CCN(c2c(NCc3ccc(C(=O)N(C)Cc4ccccc4)cc3)c(=O)c2=O)CC1	-65.2
COc1ccc(-n2cc(CNCc3cnc4ccccn34)c(-c3cccc(F)c3)n2)cc1	-30.2
Cc1ccc(NC(NC(=O)OCCn2c([N+](=O)[O-])cnc2C)C(Cl)(Cl)Cl)cc1 (centres unmarked)	6.71
CCCn1c(CNC(=O)Cc2ccccc2)nc2ccccc21	-21.3
COc1ccc(NC(=O)C2CCN(C(=O)Nc3ccccc3)CC2)cc1S(=O)(=O)N(C)C	12.5
CC1CCN(S(=O)(=O)c2ccc3[nH]c(=O)[nH]c3c2)CC1	-3.58
CC(C)CCN1CCN(Cc2cnc(-c3ccccc3)s2)CC1CCO (centres unmarked)	-56.6
CC(C(=O)NCCc1ccccc1)N1c2cccc3cccc(c23)S1(=O)=O (centres unmarked)	-21.2
C=CCn1c(=N)c(C(=O)NCCCOC)cc2c(=O)n3ccccc3nc21	-60.1
Cl.O=[N+]([O-])c1ccc2ncnc(N3CCN(Cc4ccc5c(c4)OCO5)CC3)c2c1	-24.6
COc1ccc(NC(=O)CCC(=O)c2cccs2)cc1Cl	17.6
O=C(CCn1cncn1)N1CCCC(N2CCN(c3cccc(C(F)(F)F)c3)CC2)C1 (centres unmarked)	-35.8
C=CCn1c(SCC(=O)O)nnc1-c1cccc(Cl)c1	4.71
COC(=O)CNC(=O)C1CCN(S(=O)(=O)c2cnc[nH]2)CC1	-1.84
Cn1cc(C(=O)N2CCCC(Nc3ccc(F)cc3)C2)c2ccccc21 (centres unmarked)	-21.1
NC(=O)CSc1nnc(-c2ccco2)n1-c1ccccc1	16.1
CCCc1cc(=O)n2[nH]c(CCc3ccccc3)nc2n1	14.1
